Test systems include HCT-15 colon; HT29 colon; SNB-19 CNS; U251 CNS; PC-3 prostate; SK-MEL-5 melanoma; UACC-62 melanoma; LOX IMVI melanoma; SK-MEL-28 melanoma; SK-MEL-2 melanoma; EKVX NSCLC; SN12C renal; UO-31 renal; TK-10 renal; ACHN renal; CAKI-1 renal; A498 renal; HL-60(TB) leukemia; CCRF-CEM leukemia; SNB-75 CNS.
What all share (assay): NCI-60 one-dose screen, 48 h (100 = growth as untreated, 0 = no growth, -100 = all killed)
Common to all, as to conditions: 10 µM unless noted

Compounds without any hit were thinned out: in the full panel of roughly 83,000, 20% have a hit.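 Testing used 96-well plates and a 48-hour single-concentration exposure. Example: -40 means 40% of the starting cells died.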 Values without a mark were called inactive. Calls of active or inactive are those of the source. Rule for the calls: active = growth percent below 10; inactive = the rest.

With `CC[PH+](CC)CC.O=COC1OC([S-])C(OC=O)C(OC=O)C1OC=O.[Au+]` (stereo not given), the growth in the test with HCT-15 colon was -74.9% (active); in the test on HT29 colon it was -54% (active); in the test with SNB-19 CNS, -99.1% (active); in the test with U251 CNS, -99.5% (active); in the test on PC-3 prostate it was -7.17% (active); in the test on SK-MEL-5 melanoma it was -96.7% (active). Further, the growth in the test with UACC-62 melanoma was -99% (active); with LOX IMVI melanoma it was -89.4% (active); with SK-MEL-28 melanoma, -92.1% (active); with SK-MEL-2 melanoma, -72.5% (active); in the test with EKVX NSCLC, -41.2% (active); in the test on SN12C renal it was -90.9% (active). For the same molecule, the growth is -91.2% (active) in the test on UO-31 renal; -97.7% (active) in the test with TK-10 renal; -99.7% (active) in the test with ACHN renal; -92.8% (active) in the test on CAKI-1 renal; -82.2% (active) in the test with A498 renal; -33.3% (active) with HL-60(TB) leukemia. Moreover, in the test on CCRF-CEM leukemia, the growth was -11.4% (active).

On to `OCCNC1CCCCC1`, for which the growth in the test with HCT-15 colon was 98.7%; in the test with HT29 colon, 109%; in the test on SNB-75 CNS it was 96.3%; in the test on U251 CNS, 106%; with PC-3 prostate it was 103%; in the test with SK-MEL-5 melanoma it was 103%. For the same molecule, the growth is 97.2% in the test on UACC-62 melanoma; 104% in the test with LOX IMVI melanoma; 104% with SK-MEL-28 melanoma; 104% in the test on SK-MEL-2 melanoma; 97.9% in the test with EKVX NSCLC; 100% in the test with SN12C renal. Besides, the growth in the test on TK-10 renal was 106%; in the test with ACHN renal, 102%; in the test on CAKI-1 renal, 102%; with A498 renal, 93.4%; with HL-60(TB) leukemia, 100%.

As for `CN(C)c1ccc(C=C2C(=O)NC(=O)NC2=O)cc1`, the growth is 102% in the test with HCT-15 colon; 113% in the test on HT29 colon; 92% in the test with SNB-75 CNS; 97% with U251 CNS; 105% in the test with PC-3 prostate; 94.4% in the test on SK-MEL-5 melanoma. Also, the growth was 94.5% in the test with UACC-62 melanoma; 85.8% in the test with LOX IMVI melanoma; 92.5% in the test on SK-MEL-28 melanoma; 105% with SK-MEL-2 melanoma; 92.4% with EKVX NSCLC; 77.5% in the test with SN12C renal. Further, the growth is 92.9% with UO-31 renal; 109% in the test on TK-10 renal; 89.3% with ACHN renal; 78.9% in the test with CAKI-1 renal; 102% in the test on HL-60(TB) leukemia; 115% in the test on CCRF-CEM leukemia.

Regarding `CC1=C(C)C(=O)O[C@@H]([C@](C)(O)[C@]2(O)CC[C@@]3(O)[C@@H]4C[C@H]5O[C@]56CC=CC(=O)[C@]6(C)[C@H]4CC[C@]23C)C1`, the growth with HCT-15 colon is -1.03% (active); in the test with HT29 colon, 1.74% (active); in the test on SNB-75 CNS it was -11.3% (active); in the test with PC-3 prostate, 11.2%; with SK-MEL-5 melanoma, -15.6% (active); in the test on UACC-62 melanoma, -5.31% (active). The growth in the test on LOX IMVI melanoma was -54.7% (active); in the test on SK-MEL-28 melanoma it was 1.96% (active); in the test on SK-MEL-2 melanoma, -24.6% (active); with SN12C renal it was 3.65% (active); with UO-31 renal, -24.3% (active); with TK-10 renal it was -48% (active). Also, the growth in the test with ACHN renal is -72.4% (active); with CAKI-1 renal, -49% (active); in the test on A498 renal, -59.9% (active); with HL-60(TB) leukemia, -36.9% (active).

In the case of `O=C(Cc1ccccc1)c1ccccc1`, the growth is 102% in the test with HCT-15 colon; 106% in the test on HT29 colon; 109% with SNB-19 CNS; 94.5% with U251 CNS; 98.2% in the test on PC-3 prostate; 99.6% with SK-MEL-5 melanoma. Moreover, the growth with UACC-62 melanoma was 111%; in the test on LOX IMVI melanoma, 106%; with SK-MEL-28 melanoma, 113%; in the test with SK-MEL-2 melanoma, 110%; in the test with EKVX NSCLC, 103%; with SN12C renal, 106%. The growth in the test with UO-31 renal was 90.2%; with TK-10 renal it was 95.5%; with ACHN renal, 107%; in the test with CAKI-1 renal it was 101%; in the test with A498 renal it was 63.6%; in the test with HL-60(TB) leukemia, 103%. For the same molecule, the growth in the test with CCRF-CEM leukemia is 7.63% (active).

For `CC(=O)C(N)Cc1ccccc1` (stereo not given), the growth in the test on HCT-15 colon was 103%; in the test with HT29 colon it was 103%; with SNB-75 CNS it was 86.7%; in the test with U251 CNS it was 84.2%; with PC-3 prostate it was 83.6%; in the test with SK-MEL-5 melanoma, 107%. The growth in the test on UACC-62 melanoma is 92.6%; in the test with LOX IMVI melanoma, 95.1%; with SK-MEL-28 melanoma, 114%; with SK-MEL-2 melanoma it was 107%; with EKVX NSCLC it was 100%; in the test on SN12C renal, 95.7%. In addition, the growth in the test with UO-31 renal is 96.3%; in the test on ACHN renal it was 99.7%; with CAKI-1 renal, 96.2%; in the test with CCRF-CEM leukemia it was 84.4%.

Consider `O=C(O)c1cc([N+](=O)[O-])cc([N+](=O)[O-])c1`, for which the growth in the test with HCT-15 colon is 109%; in the test on HT29 colon, 96.6%; with SNB-19 CNS, 105%; in the test on U251 CNS, 91.8%; with PC-3 prostate, 84.6%; in the test on SK-MEL-5 melanoma, 98%. Besides, the growth with UACC-62 melanoma was 105%; with LOX IMVI melanoma, 97%; with SK-MEL-28 melanoma, 106%; in the test with SK-MEL-2 melanoma it was 87.1%; with EKVX NSCLC, 104%; in the test on SN12C renal it was 97.5%. Also, the growth is 92% in the test with UO-31 renal; 96.9% with TK-10 renal; 105% in the test with ACHN renal; 93.8% with CAKI-1 renal; 92.6% in the test with A498 renal.

Take `COc1ccc2c(c1)c(-c1nc(-c3cn(C)c4ncccc34)cs1)cn2CCCCN1CCOCC1`: the growth in the test on HCT-15 colon was -42.1% (active); in the test with HT29 colon, -87.8% (active); in the test with SNB-75 CNS, 43.6%; in the test on U251 CNS, -55.3% (active); with PC-3 prostate, 31.3%; with SK-MEL-5 melanoma, 14.5%. Moreover, the growth in the test with UACC-62 melanoma is 3.59% (active); in the test on LOX IMVI melanoma, -78.8% (active); with SK-MEL-28 melanoma, -93.5% (active); in the test with SK-MEL-2 melanoma it was 64.4%; in the test with EKVX NSCLC it was 60.2%; in the test with SN12C renal it was 68%. For the same molecule, the growth was 34% with UO-31 renal; 69.9% in the test with TK-10 renal; 32% in the test with ACHN renal; 41.4% in the test with CAKI-1 renal; 24.7% with HL-60(TB) leukemia; 2.06% (active) in the test with CCRF-CEM leukemia.

The values above are taken from PubChem BioAssay (NCI).
